In PubChem BioAssay:

These molecules were tested on PRMT1 (protein arginine N-methyltransferase 1) (assay: PRMT1 binders on small-molecule microarrays, primary screen, biochemical, small-molecule microarray, 635 nm fluorescence (AID 1088;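 also: binding of Prmt1 protein to compounds spotted on small-molecule microarray slides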)). Details: small-molecule microarray binding, higher = more signal.

SMILES | composite z-score
COC(=O)c1c(CC[C@@H](CO)NC(=O)NCCc2c[nH]c3ccccc23)oc(C(=O)Cc2ccccc2)c1C(=O)OC | 0.578
CC(C)[Si](C#CCCCC#N)(Oc1ccccc1Br)C(C)C | 0.987
COc1cc(CO)cc(I)c1O[C@H]1C=C(C(=O)NCCO)C[C@@H](N(C(=O)c2cc3ccccc3oc2=O)C2CCCCCC2)[C@@H]1O | -0.446
C=CCC(OC(C)=O)[C@@H]1[C@@H](N(Cc2ccc(-c3cccc(C(F)(F)F)c3)o2)C(=O)c2cccc3ccccc23)c2cc(OCCCO)ccc2N1C(=O)Cc1ccc2ccccc2c1 (stereo partly specified) | 0.263
CC(c1ccccc1)C(O)C1C=CC2C(=O)N(C)C(=O)C2N1NC(=O)OC(C)(C)C (stereo unspecified) | 1.39
COc1ccc(CCNC(=O)[C@@]2(C)c3ccccc3C(=O)N(c3ccc(C)cn3)[C@H]2c2ccc(CO)cc2)cc1 | -0.0351
C#CCNCc1ccccc1 | -0.0993
CC[C@@H]1C=C(C(=O)O)[C@H](c2ccc(C)cc2)N1S(=O)(=O)c1ccc(C)cc1 | 0.805
COCCCNC(=O)[C@@H]1c2ccccc2C(=O)N(Cc2ccccc2OC)[C@H]1c1ccc(CO)cc1 | -0.244
C=CCOC(=O)[C@H]1[C@@H]2C(=O)O[C@@H](c3ccccc3)[C@@H](c3ccccc3)N2[C@@H](c2ccc(OCCOC(=O)[C@@H]3C[C@@H]4C(=O)N5CCC[C@H]5C(=O)N4[C@@H]3c3cccc(OCCO)c3)cc2)[C@]12C(=O)Nc1ccc(I)cc12 | 1.56
CC(=O)NCCCC[C@@H]1NC(=O)[C@H]2C[C@@H](C(=O)O)[C@@H](c3ccc(O)cc3)N2C1=O | 1.55
CCCC=C(CCC)[C@@H](NS(=O)(=O)c1ccc(Cl)cc1)c1ccc(C(=O)OC)cc1 | 0.687
[N-]=[N+]=NCc1ccccc1[C@@H]1OC(c2ccc(OCCCO)cc2)=N[C@]1(CCS(=O)(=O)c1ccccc1)C(=O)N1CCCCC1 | 1.56
C=CCC(OC(C)=O)[C@@H]1[C@@H](N(Cc2ccc(-c3ccccc3)cc2)C(=O)Cc2ccc(F)cc2)c2cc(OCCCO)ccc2N1C(=O)c1ccc2ccccc2c1 (stereo partly specified) | 0.688
CCCCCCCCCCC(O)C1C=CC2C(=O)NC(=O)C2N1Nc1ccc(Cl)cc1Cl (stereo unspecified) | 0.355
COc1ccc([Si](C)(C)[C@@H]2[C@@H](CCn3cc(CCO)nn3)O[C@]3(C(=O)N(Cc4cccc(N5C(=O)c6cccc7cccc5c67)c4)c4ccccc43)[C@H]2C)cc1 | 1.55
COCCCNC(=O)[C@@]1(CCS(=O)(=O)c2ccccc2)N=C(c2ccc(OCCCO)cc2)O[C@H]1c1ccccc1N=[N+]=[N-] | 1.53
O[C@@H](Cc1ccccc1)[C@@H](/C=C/C1CC1)NCc1cccc(Cl)c1 | -0.534

SMILES | composite z-score
CCC(CC)C(O)C1C=CC2C(=O)N(c3ccccc3)C(=O)C2N1Nc1ccccc1 (stereo unspecified) | 1.49
COC(=O)[C@@]1(Cc2ccccc2)[C@H]2c3cc(C(=O)N4CCCC4)n(Cc4ccc(O)c(OC)c4)c3C[C@H]2CN1C(=O)c1ccccc1 | -0.358
COCCCNC(=O)[C@@]1(Cc2ccccc2CN=[N+]=[N-])N=C(c2ccc(OCCCO)cc2)O[C@H]1c1ccccc1CN=[N+]=[N-] | 1.24
COc1ccc(-c2cc3c(c(Cc4ccccc4)n2)[Si](C(C)C)(C(C)C)OC3)cn1 | -0.738
CC(C)(C)OC(=O)CC[C@]1(C(=O)NCCN2CCOCC2)COC(c2ccc(OCCCO)cc2)=N1 | 1.47
CC(C)[Si](C#CCCCC#N)(O[C@H](c1ccccc1)c1cn(Cc2cccc(Cl)c2)nn1)C(C)C | 1.52
COc1ccc(C(=O)Nc2ccc(CN3C(=O)[C@]4(O[C@H](CC(=O)N5CCC[C@H]5CO)[C@@H]([Si](C)(C)c5ccc(OC)cc5)[C@@H]4C)c4ccccc43)cc2)cc1 | 1.54
CC(C)(C)OC(=O)CC[C@@]1(C(=O)N2CCCCC2)N=C(c2ccc(OCCCO)cc2)O[C@@H]1c1ccccc1 | 1.54
O=C1NC(=O)C2C1C=CC(C(O)C1CC=CCC1)N2Nc1ccccn1 (stereo unspecified) | 0.241
[N-]=[N+]=Nc1ccccc1C[C@]1(C(=O)N2CCCCC2)COC(c2ccc(OCCCO)cc2)=N1 | 1.54
COc1ccc([Si](C)(C)[C@@H]2[C@@H](CC(=O)N3Cc4ccccc4C[C@H]3CO)O[C@]3(C(=O)N(Cc4cccc(N5CCC5=O)c4)c4ccccc43)[C@H]2C)cc1 | 1.55
O=C1C[C@@](C(=O)NCc2ccccc2)(c2ccc([N+](=O)[O-])cc2)[C@@H](c2ccc(CO)cc2)N1CC12CC3CC(CC(C3)C1)C2 | 1.54
CC=CC(O)C1C=CC2C(=O)N(C)C(=O)C2N1N(c1ccccc1)c1ccccc1 (stereo unspecified) | 0.344
C=C(CCCC)C(=O)CC[C@H](OC(=O)c1cccnc1)c1ccc(OCCO)cc1 | 0.417
CCOC(=O)C1=CCC(c2ccc(F)cc2)N(S(=O)(=O)c2ccc(C)cc2)C1 (stereo unspecified) | 0.249
O=C1OCCC=C[C@H]2OC34C=CCN(Cn5nnc6ccccc65)C(=O)[C@H]3N(CCO)C(=O)[C@@H]4C12 (stereo partly specified) | -0.312
CC(c1ccccc1)C(O)C1C=CC2C(=O)N(c3ccccc3)C(=O)C2N1Nc1ccccc1 (stereo unspecified) | 1.54
NCCCCCNC(=O)[C@H]1C[C@H]2C(=O)N3CCC[C@H]3C(=O)N2[C@H]1c1ccc(O)cc1 | 1.56
